Data from paper PMC5913336, “True equilibrium measurement of transcription factor-DNA binding affinities using automated polarization microscopy”.

Each sequence was assayed against Tll (Drosophila melanogaster, UniProt P18102 21-118) (assay: FP; 33 mM phosphate pH 7.0, 90 mM NaCl, 0.01% Tween 20, 0.1 mM DTT, 0.5% agarose; room temperature). Conditions: tags: N-GST (pGEX-6P-1, kept); dsDNA, one strand shown.
Chain of Tll (P18102 21-118): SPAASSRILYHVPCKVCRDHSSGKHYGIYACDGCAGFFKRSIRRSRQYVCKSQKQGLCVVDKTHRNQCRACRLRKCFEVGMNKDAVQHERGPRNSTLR
With AAAAAGTCATAT the binding signal was 3.23 Kd / Kd of best base at the position. In the case of AAAAAGTGAAAT, the binding signal is reported as 71.7 Kd / Kd of best base at the position. In the case of AATAAGTCAAAT, the binding signal is reported as 2.37 Kd / Kd of best base at the position. With CAAAAGTCAAAT the binding signal was 2.71 Kd / Kd of best base at the position. In the case of AGAAAGTCAAAT, the binding signal is reported as 2.99 Kd / Kd of best base at the position. For AAAAAGTCAACT, the binding signal was 2.61 Kd / Kd of best base at the position. For ATAAAGTCAAAT, the binding signal was 2.33 Kd / Kd of best base at the position. For AAAAAGTCAATT, the binding signal was 1.96 Kd / Kd of best base at the position. AAAAAGTCCAAT was tested, and the binding signal was 14.4 Kd / Kd of best base at the position. In the case of AAAAAGCCAAAT, the binding signal is reported as 7.08 Kd / Kd of best base at the position. In the case of AAAACGTCAAAT, the binding signal is reported as 8.65 Kd / Kd of best base at the position. AAAAAGTCTAAT was tested, and the binding signal was 13.1 Kd / Kd of best base at the position. AAAAAGACAAAT was tested, and the binding signal was 36.4 Kd / Kd of best base at the position. With AAAAAGTCGAAT the binding signal was 5.21 Kd / Kd of best base at the position. AAAAATTCAAAT was tested, and the binding signal was 71.4 Kd / Kd of best base at the position. With AAAAAGTCAAAG the binding signal was 2.05 Kd / Kd of best base at the position. For AAAAAGTCAGAT, the binding signal was 4.13 Kd / Kd of best base at the position. For AAATAGTCAAAT, the binding signal was 12.4 Kd / Kd of best base at the position. AAAAAGTAAAAT was tested, and the binding signal was 18.6 Kd / Kd of best base at the position. With AAAAAGTCAAAA the binding signal was 1.57 Kd / Kd of best base at the position. In the case of ACAAAGTCAAAT, the binding signal is reported as 3.41 Kd / Kd of best base at the position. AAAAAGTCAAGT was tested, and the binding signal was 3.05 Kd / Kd of best base at the position. For AAAATGTCAAAT, the binding signal was 15 Kd / Kd of best base at the position. In the case of AAAAAATCAAAT, the binding signal is reported as 10.1 Kd / Kd of best base at the position. With AAAAAGTCACAT the binding signal was 1.72 Kd / Kd of best base at the position. In the case of AAAGAGTCAAAT, the binding signal is reported as 3.96 Kd / Kd of best base at the position. With AAAAAGGCAAAT the binding signal was 7.78 Kd / Kd of best base at the position. For AAGAAGTCAAAT, the binding signal was 1.73 Kd / Kd of best base at the position. GAAAAGTCAAAT was tested, and the binding signal was 1.71 Kd / Kd of best base at the position. AAAAACTCAAAT was tested, and the binding signal was 57.7 Kd / Kd of best base at the position. With AAAAAGTTAAAT the binding signal was 2.32 Kd / Kd of best base at the position. In the case of AAACAGTCAAAT, the binding signal is reported as 11.1 Kd / Kd of best base at the position. In the case of AAAAAGTCAAAT, the Kd is reported as roughly 4.1 nM. With AAAAAGTCAAAC the binding signal was 1.05 Kd / Kd of best base at the position. AACAAGTCAAAT was tested, and the binding signal was 3.38 Kd / Kd of best base at the position. In the case of AAAAGGTCAAAT, the binding signal is reported as 6.02 Kd / Kd of best base at the position. In the case of TAAAAGTCAAAT, the binding signal is reported as 2.03 Kd / Kd of best base at the position.
